Measurements from PubChem BioAssay (EPA / NIEHS).
Activity calls are given as the source filed them. Rule for the calls: active = hit-call score of the fitted dose curve at least 0.9, where 1 is the maximum; inactive = score below 0.9.

test: CCTE_Mundy_HCI_Cortical_Synap_Neur_Matur_SynapseCount: CCTE's Synaptogenesis and Neurite Maturation Assay in rat cortical cells for Synapse Count, Mundy Lab (AID 2284218)
Description: CCTE_Mundy_HCI_Cortical_Synap&Neurite_Matur is a multiplexed, cell-based-readout assay that uses rat primary cortical cells with measurements taken at 288.33 hours after chemical dosing in a microplate: 96-well plate.CCTE_Mundy_HCI_Cortical_Synap_Neur_Matur_SynapseCount is one of eight components of the CCTE_Mundy_HCI_Cortical_Synap&Neurite_Matur assay. It measures synaptogenesis and neurite maturation related to number of synapses per neuron using High Content Imaging of fluorescently labelled markers.[…] Using a type of morphology reporter, loss -of-signal activity can be used to understand developmental effects.
Cells are plated onto 96 well plates and allowed 2 hr for attachment to the substrate. At days in vitro (DIV) 5, Cytosine Arabinoside (AraC) is added to arrest glial cell growth. Chemicals are dosed and a media change is performed at DIV 7 of differentiation and is continued through DIV 12 when the experiment is terminated. Cells are fixed with […] and Hoechst Dye. Cells are stained using Millipore Mouse anti-MAP2MAB3418 (1:800) and Millipore Rabbit anti-Synaptophysinsc-1750 (1:250) primary antibodies and Alexa Fluor-488 goat anti-mouse and AlexaFluor-546 goat anti-rabbit secondary antibodies to label neuronal cell nuclei, synapses and neurites. A Cellomics ArrayScan VTi HCS Reader is used for automated image acquisition and analysis of neurite outgrowth.

SMILES | outcome | AC50
CC(C)(C)NCC(O)c1cc(O)cc(O)c1 (stereo unspecified) | inactive | 
CNCCC(Oc1ccc(C(F)(F)F)cc1)c1ccccc1 (stereo unspecified) |  | 9.16 µM (active)
[Cl-].[Cl-].[NH2-].[NH2-].[Pt+4] | inactive | 
NC(N)=Nc1nc(CSCCC(N)=NS(N)(=O)=O)cs1 | inactive | 
CN(C)CCC(c1ccc(Cl)cc1)c1ccccn1 (stereo unspecified) | inactive | 
CN(C)C(=O)C(CCN1CCC(O)(c2ccc(Cl)cc2)CC1)(c1ccccc1)c1ccccc1 |  | 3.43 µM (active)
C[C@@H]1C[C@H]2[C@@H]3CCC4=CC(=O)C=C[C@]4(C)[C@@]3(F)[C@@H](O)C[C@]2(C)[C@@]1(O)C(=O)CO | inactive | 
CC1(C)S[C@@H]2[C@H](NC(=O)[C@H](N)c3ccc(O)cc3)C(=O)N2[C@H]1C(=O)O | inactive | 
C[C@H](CS)C(=O)N1CCC[C@H]1C(=O)O | inactive | 
CC1(C)S[C@@H]2[C@H](NC(=O)[C@H](N)c3ccccc3)C(=O)N2[C@H]1C(=O)O | inactive | 
Cc1c(O)cccc1C(=O)N[C@@H](CSc1ccccc1)[C@H](O)CN1C[C@H]2CCCC[C@H]2C[C@H]1C(=O)NC(C)(C)C |  | 3.11 µM (active)
